# Results taken from article PMC4336329 (PLoS ONE, 2015).
# Hit rate of the full screen: of about 310,000 compounds, about 14,000 (4.5%) showed an effect of 50% or more. Effects have a minus sign here. Only a selection was taken, and strong results are over-represented in it overall.
# Molecular target: human ether-à-go-go-related gene (hERG) potassium channel (human, UniProt Q12809)
# Test: primary screen, population patch clamp on CHO cells stably expressing hERG; higher = less effect of the substance
# 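Note: peak tail current of the secondary pulse compared with the same well before compound.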
# human ether-à-go-go-related gene (hERG) potassium channel, sequence (Q12809 whole entry, looked up): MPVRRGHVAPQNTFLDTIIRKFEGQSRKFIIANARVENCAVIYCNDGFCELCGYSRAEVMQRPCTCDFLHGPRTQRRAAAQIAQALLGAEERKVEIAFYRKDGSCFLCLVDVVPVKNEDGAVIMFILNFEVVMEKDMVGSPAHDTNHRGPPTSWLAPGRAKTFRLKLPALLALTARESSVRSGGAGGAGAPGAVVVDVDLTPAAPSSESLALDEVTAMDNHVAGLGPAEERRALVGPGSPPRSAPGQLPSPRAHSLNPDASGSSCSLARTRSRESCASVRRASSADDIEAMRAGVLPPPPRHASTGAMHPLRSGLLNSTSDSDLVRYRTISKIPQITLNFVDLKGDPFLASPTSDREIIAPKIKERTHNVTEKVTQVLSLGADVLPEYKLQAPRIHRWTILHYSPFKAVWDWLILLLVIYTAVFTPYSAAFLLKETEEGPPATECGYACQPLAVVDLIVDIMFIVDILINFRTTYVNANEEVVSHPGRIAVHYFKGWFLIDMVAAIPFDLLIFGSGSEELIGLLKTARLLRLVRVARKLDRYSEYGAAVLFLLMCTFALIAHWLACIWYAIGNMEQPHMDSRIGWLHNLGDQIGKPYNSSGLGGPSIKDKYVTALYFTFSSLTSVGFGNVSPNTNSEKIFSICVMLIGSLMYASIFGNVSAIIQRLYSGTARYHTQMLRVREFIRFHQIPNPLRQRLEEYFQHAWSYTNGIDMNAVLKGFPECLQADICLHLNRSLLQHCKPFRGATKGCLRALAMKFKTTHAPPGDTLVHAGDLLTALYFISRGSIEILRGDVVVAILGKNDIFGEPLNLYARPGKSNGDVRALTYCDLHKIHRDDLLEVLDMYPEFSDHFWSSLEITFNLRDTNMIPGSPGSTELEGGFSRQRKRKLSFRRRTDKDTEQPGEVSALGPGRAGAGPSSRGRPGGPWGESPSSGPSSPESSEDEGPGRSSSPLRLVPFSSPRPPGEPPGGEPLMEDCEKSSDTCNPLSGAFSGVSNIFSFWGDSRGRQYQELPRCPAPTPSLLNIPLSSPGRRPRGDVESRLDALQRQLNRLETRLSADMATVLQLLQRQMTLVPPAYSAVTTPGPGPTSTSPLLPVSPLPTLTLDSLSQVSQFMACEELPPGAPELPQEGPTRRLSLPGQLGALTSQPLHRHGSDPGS
row,SMILES,"hERG current change (%, negative = inhibition) at 10uM"
1,CCOC(=O)c1cccc(COC(=O)c2cccc(-c3nnc(-c4ccccc4)o3)c2)c1,-2.94%
2,O=C1CCN(Cc2ccc(Br)cc2)CCN1CCO,-1.08%
3,OCC1(CCCc2ccccc2)CCN(Cc2cnc(N3CCOCC3)s2)CC1,-58.3%
4,O=C(COc1cccc2c1CCN(Cc1ccc(Br)cc1)C2=O)N1CCOCC1,-58.4%
5,Br.CC(C)Cc1ccc(C2=CSC3=NCCN23)cc1,-70.5%
6,O=C(CC1(O)C(=O)Nc2ccccc21)c1ccc(-n2cccc2)cc1 (centres unmarked),2.85%
7,O=C(COc1ccccc1Cl)NCCCNC(=O)c1cnccn1,5.28%
8,COc1ccccc1C1C(C#N)=C(N)Oc2c1c(-c1ccccc1)nn2-c1ccccc1 (centres unmarked),0.699%
9,CN(C)c1ccc(Sc2nnc(NC(=O)Nc3ccc(Cl)cc3Cl)s2)cc1,12.2%
10,CCCc1nc2ccccc2[nH]1,24.6%
11,CC(C)CNC(=O)c1ccccc1NC(=O)CCSc1ccccc1,-17.6%
12,O=C(Nc1ccc(Br)cc1)C1CCCC1,9.31%
13,Cc1cc(O)c(-c2n[nH]c3c2C(c2cccc(O)c2)N(Cc2cccnc2)C3=O)cc1Cl (centres unmarked),11.4%
14,COc1cc([N+](=O)[O-])ccc1NC(=O)NCC1CCN(Cc2ccc(Cl)cc2)CC1,-60.9%
15,CCOc1ccc2nc(N3CCCC(C(=O)NCCCN4CC(C)CC(C)C4)C3)sc2c1 (centres unmarked),-48.8%
16,CCOc1cccc2sc(N(CCN(CC)CC)C(=O)c3ccc(S(=O)(=O)N4CCCCC4)cc3)nc12.Cl,-62.4%
17,COc1ccc(-n2c(=O)[nH]cc(C(=O)N3CCc4ccccc43)c2=O)cc1,16.2%
18,CC1(C)CC(CC(=O)Nc2ccccc2[N+](=O)[O-])C(=O)O1 (centres unmarked),-1.77%
19,CC(C)(C)Nc1c2ccccc2nc2ccccc12,-68.2%
20,CC1C(=O)CC(c2ccccc2)NC1c1ccccc1 (centres unmarked),-7.08%
21,CCOC(=O)c1oc2ccccc2c1CN1CCOCC1.Cl,-4.56%

row,SMILES,"hERG current change (%, negative = inhibition) at 10uM"
1,Cc1ccc(NC(=O)N2CCCc3ccccc32)cc1C,-29.2%
2,Cc1ccc(Cl)cc1S(=O)(=O)N1CCC(C(=O)NC2CCN(Cc3ccccc3)CC2)CC1,-71.5%
3,Cc1cccnc1NC(=O)CNC(=O)C12CC3CC(CC(Cl)(C3)C1)C2,13%
4,O=C(c1ccc(COc2ccc(Cl)cc2Cl)o1)N1CCCC1,-43.1%
5,O=C(CNC(=O)c1ccc(OC(F)F)cc1)NCc1ccccn1,-70.9%
6,O=C(NCc1ccccc1)C1CCN(S(=O)(=O)c2ccc(Cl)cc2)CC1,3.16%
7,CCOC(=O)c1c(C=O)c(C)n(Cc2ccc(Cl)cc2)c1C,-18.8%
8,CCOc1ccc(C(C)=O)cc1CN1C(=O)NC2(CCCCCC2)C1=O,3.83%
9,COC(=O)c1ccc(CN2C(=O)NC3(CCCCC3)C2=O)cc1,11.2%
10,Cl.OCCNCc1cc(Br)ccc1OCc1ccccc1Cl,-74.9%
11,Cc1ccc(S(=O)(=O)N2CCN(C(=O)c3ccco3)CC2)cc1,1.15%
12,CC(C)CN(C(=O)COC(=O)c1ccc2c(c1)OCCO2)c1c(N)n(Cc2ccccc2)c(=O)[nH]c1=O,5.66%
13,CCc1ccc(NC(=O)CN(c2ccc(OC)cc2)S(=O)(=O)c2c(C)nn(C)c2C)cc1,-4.36%
14,CN(C)CCCN(C(=O)COc1ccc(Cl)cc1)c1nc2cc3c(cc2s1)OCO3.Cl,-59.7%
15,CCC1CCCCN1C(=O)CSc1nc(N)c(NC(=O)c2ccc(OC)c(OC)c2)c(=O)[nH]1 (centres unmarked),4.63%
16,Cc1nc(Cl)c(C(=O)Nc2cccc(F)c2)c(C)c1Cl,-5.95%
17,O=C(COC(=O)C12CC3CC(CC(O)(C3)C1)C2)NCCc1ccc(Cl)cc1,-10.8%
18,NC(=S)NNc1c(F)c(F)c(F)c(F)c1F,28.9%
19,CN(C(=O)c1ccc2c(c1)SC1=NS(=O)(=O)CCN12)C(c1ccccc1)c1ccccc1,-61%
20,CCOC(=O)C1CCN(C(=O)c2cc3c(s2)-c2ccccc2OC3)CC1,-38.9%
21,COc1ccc(NCc2ccc3c(c2)OCO3)cc1Cl,-4.31%

row,SMILES,"hERG current change (%, negative = inhibition) at 10uM"
1,CC(C)CCNC(=O)NC(=O)CSc1nnc(-c2ccccc2Br)o1,-5.73%
2,COCCOc1ccc(C(F)(F)F)cc1NC(=O)c1ccc(C)cc1,-0.151%
3,Cc1cc(C)c2sc(N(CCCN(C)C)C(=O)c3ccc(S(=O)(=O)N(C)C4CCCCC4)cc3)nc2c1.Cl,-81.4%
4,CCSC1=C(C#N)C(c2cccc(O)c2)CC(=O)N1 (centres unmarked),2.7%
5,COc1ccc2[nH]c(CN3CCC(CO)(CCOc4ccccc4)CC3)c(C)c2c1,-45.3%
6,CC(C)CC(=O)Nc1nnc(SCC(=O)NCc2ccc3c(c2)OCO3)s1,17.7%
7,O=C(c1cc(-c2ccco2)nc2ccccc12)N1CCN(Cc2ccccc2)CC1,-42.8%
8,COCCNc1c(-c2cc3ccc(C)c(C)c3[nH]c2=O)nc2ccccn12,-74.9%
9,O=C(Nc1cccc(F)c1)c1cc(S(=O)(=O)N2CCOCC2)ccc1N1CCCC1,-34.2%
10,O=C(CSc1nnc(-c2ccccc2)n1Cc1ccco1)NCc1ccc2c(c1)OCO2,-14.5%
11,CCOCCCNC(=O)c1cc2cc3cc(OC)ccc3nc2o1,-7.74%
12,Cc1nc2sc(-c3ccccc3)nn2c(=O)c1Br,-1.74%
13,Cc1cc(C)nc(NC(=O)Cc2ccc(Cl)cc2)c1,-5.94%
14,O=C(O)C(=O)O.c1ccc(-c2ccccc2OCCOCCN2CCCCC2)cc1,-44.7%
15,C=CCn1c(SCC(=O)Nc2cc(C)on2)nc2sc(C)c(C)c2c1=O,-0.759%
16,CCC1CCCCN1CCCNC(=O)c1ccc2nc(N3CCCCC3)sc2c1 (centres unmarked),-34%
17,CC(NC(=O)C1C(=O)N(CCO)C2(C)CC1c1ccccc1O2)c1ccccc1 (centres unmarked),-14.4%
18,CCOc1cc2c(cc1OCC)-n1cccc1C(c1cccc(F)c1)NC2.Cl (centres unmarked),-14.8%
19,NC12CC3CC(C1)CC(CO)(C3)O2,8.54%
20,O=C(NCCCN1CCCC1=O)c1ccc(OCc2ccccc2)cc1,-12.9%
